Values quoted from earlier work as cited in PubChem BioAssay AID977610.
The whole screen tested about 3,600 compounds, of which about 3,600 (100%) were called active. The limit is not given here; nearly all actives have Ki up to about 18000 µM. The set was probably picked from earlier hits. The list shows a part of the results.

Assay: PubChem AID 977610
Settings: PDB protein-ligand complexes, literature Ki

SMILES: NC(N)Nc1ccc(C=O)cc1
- Ki (protein: Bovine beta trypsin, PDB entry 1gbt): 10000 µM (active)

SMILES: C=CCNC(=O)[C@@H](NC(=O)[C@@](O)(CCCN(Cc1ccc(Br)cc1)NC(=O)[C@@H](NC(=O)OC)C(C)(C)C)Cc1ccccc1)C(C)(C)C
- Ki (protein: PROTEASE, PDB entry 3zps): 0.005 µM (active)

SMILES: CCCNC(=O)[C@@H](NC(=O)[C@@](O)(CCCN(Cc1ccc(-c2ccncc2)cc1)NC(=O)[C@@H](NC(=O)OC)C(C)(C)C)Cc1ccc(CCC)cc1)C(C)C
- Ki (protein: HIV-1 protease, PDB entry 4cp7): 0.0078 µM (active)

SMILES: C=CCNC(=O)[C@@H](NC(=O)[C@@](O)(CCCN(Cc1ccc(-c2cccnc2)cc1)NC(=O)[C@@H](NC(=O)OC)C(C)(C)C)Cc1ccc(CC=C)cc1)C(C)C
- Ki (protein: HIV-1 protease, PDB entry 4cpq): 0.018 µM (active)

SMILES: C=CCNC(=O)[C@@H](NC(=O)[C@@](O)(CCCN(Cc1ccc(-c2cccs2)cc1)NC(=O)[C@@H](NC(=O)OC)C(C)(C)C)Cc1ccc(CC=C)cc1)C(C)C
- Ki (protein: HIV-1 protease, PDB entry 4cpr): 0.035 µM (active)

SMILES: CC1=C(C(=O)O)N[C@@H]([C@@H](C=O)NC(=O)Cc2cccs2)SC1
- Ki (protein: Carboxylesterases, PDB entry 4ivk): 140 µM (active)

SMILES: Cc1cc(C)nc(N)n1
- Ki (protein: PDE10A2, PDB entry 4llx): 1300 µM (active)

SMILES: CNc1nc2cc3nc[nH]c(=O)c3cc2[nH]1
- Ki (protein: Queuine tRNA-ribosyltransferase, PDB entry 3GEV): 2.9 µM (active)
- Ki (protein: Queuine tRNA-ribosyltransferase, PDB entry 3V0Y): 4.1 µM (active)

SMILES: CC(C)[C@@H]1NC(=O)[C@H](CCC(=O)O)NC(=O)[C@H](Cc2ccc(O)cc2)NC(=O)[C@H](CCCNC(N)N)NC(=O)[C@H](CO)NC(=O)[C@@H](NC(=O)[C@H](C)N)CSCc2cc3cc(c2)CSC[C@H](NC(=O)[C@H](CC(=O)O)NC1=O)C(=O)N[C@@H](CCCNC(N)N)C(=O)NCC(=O)N[C@@H](CCCNC(N)N)C(=O)N[C@H](CO)C(=O)N[C@@H](CO)C(=O)N[C@@H](C)C(=O)N[C@H](C(=O)NCC(N)=O)CSC3
- Ki (protein: Urokinase-type plasminogen activator (C122A, N145Q mutation), PDB entry 4jk5): 0.028 µM (active)

SMILES: CC[C@H]1NC(=O)[C@H](CCCNC(N)N)NC(=O)CNC(=O)[C@H](CCCNC(N)N)NC(=O)[C@@H]2CSCc3cc(cc(c3)CSC[C@@H](C(=O)NCC(N)=O)NC(=O)[C@H](C)NC(=O)[C@H](CO)NC1=O)CSC[C@H](NC(=O)[C@H](C)N)C(=O)N[C@@H](CO)C(=O)N[C@@H](CCCNC(N)N)C(=O)N[C@@H](Cc1ccc(O)cc1)C(=O)N[C@@H](CCC(=O)O)C(=O)N[C@@H](C(C)C)C(=O)N[C@@H](CC(=O)O)C(=O)N2
- Ki (protein: Urokinase-type plasminogen activator (C299A, N322Q mutation), PDB entry 4jk6): 0.064 µM (active)

SMILES: NC1=NC2=NC[C@@H](CNc3ccc(C(=O)N[C@@H](CCC(=O)O)C(=O)O)cc3)N(C=O)C2C(=O)N1 (stereo not given in full)
- Ki (protein: Serine hydroxymethyltransferase, putative SHMT, PDB entry 4oyt): 1550 µM (active)

SMILES: C[C@]12CC[C@@H](O)C[C@@H]1CC[C@@H]1[C@@H]2CC[C@]2(C)C=CC[C@@H]12
- Ki (protein: Mus musculus constitutive androstane receptor, PDB entry 1xnx): 0.416 µM (active)

SMILES: C[C@@H](NC(=O)CCCC[C@@H](N)C(=O)O)[C@H](O)C(F)(F)F
- Ki (protein: D-ALANYL-D-ALANINE CARBOXYPEPTIDASE, PDB entry 3zcz): 0.17 µM (active)

SMILES: Cc1cc(C)c(Nc2nc(Nc3ccc(C#N)cc3)nc(OCCCN3CCOCC3)n2)c(C)c1
- Ki (protein: HIV-1 reverse transcriptase, p66 subunit RT52A, PDB entry 4o44): 0.014 µM (active)

SMILES: CC(C)N1CCC(C(=O)Nc2c(OCCCO[C@@H]3O[C@H](CO)[C@@H](O)[C@H](O)[C@H]3O)cccc2OCc2cc(-c3ccc(Cl)s3)on2)CC1
- Ki (protein: Alpha Thrombin, hfIIa, PDB entry 4n3l): 0.1 µM (active)

SMILES: Nc1cc(Cl)nc(N)n1
- Ki (protein: PDE10A2, PDB entry 4ms0): 410 µM (active)

SMILES: CCCCCCCCOc1cccc(CSc2ccc(Br)cc2C(=O)O)c1
- Ki (protein: Dehydrosqualene synthase, PDB entry 3tfv): 0.08 µM (active)

SMILES: CC(C)Nc1cc(=O)n(-c2ccccc2)nc1-c1ncn[nH]1
- Ki (protein: MEMBRANE PRIMARY AMINE OXIDASE, PDB entry 4btx): 0.29 µM (active)

SMILES: c1ccc(-c2nc(N3CCOCC3)c3sccc3n2)cc1
- Ki (protein: 3-OXOACYL-[ACYL-CARRIER-PROTEIN] REDUCTASE FABG, PDB entry 4bny): 0.08 µM (active)

SMILES: O=C(O)C1=C[C@H]2OCC=C[C@@](O)(C1)[C@H]2O
- Ki (protein: SHIKIMATE KINASE, PDB entry 4bqs): 62 µM (active)

SMILES: O=C(O)CCc1cccc(C(=O)O)c1
- Ki (protein: FKBO, PDB entry 4bps): 1020 µM (active)

SMILES: CCC1(CC)C[C@@H](C(=O)NCc2ccc(C(N)N)cc2)n2c1c(Cl)nc(NC1CCC1)c2=O
- Ki (protein: Factor VII heavy chain & Factor VII light chain, PDB entry 4isi): 0.0073 µM (active)

SMILES: O=C(O)C(=O)Nc1sc2c(c1C(=O)O)CCSC2
- Ki (protein: human protein-tyrosine phosphatases 1B, PTP-1B, PDB entry 1gfy): 8.32 µM (active)

SMILES: C[C@H](NC(=O)NC1C2CC3CC(C2)CC1C3)C(=O)N1CC[C@H](c2ccccc2Cl)N1c1ccccc1F (stereo not given in full)
- Ki (protein: rat neurolysin, PDB entry 4fxy): 0.029 µM (active)

SMILES: Cc1nc2cc(OCc3ccc4ccccc4n3)ccc2s1
- Ki (protein: PDE10A2, PDB entry 4mse): 0.69 µM (active)

SMILES: c1cnc2cc(OCc3ccc4ccccc4n3)ccc2c1
- Ki (protein: PDE10A2, PDB entry 4msc): 1.1 µM (active)

SMILES: O=c1[nH]c(=O)n([C@@H]2O[C@H](CO[P+](O)(O)O)[C@@H](O)[C@H]2O)cc1F
- Ki (protein: Mt orotidine 5'-monophosphate decarboxylase (OMPDC) D70G mutant, PDB entry 3g1v): 645 µM (active)

SMILES: O=c1[nH]c(=O)n([C@H]2C[C@H](O)[C@@H](CO[P+](O)(O)O)O2)cc1F
- Ki (protein: human Thymidylate synthase (TS) R163K, PDB entry 3h9k): 0.014 µM (active)
